Source: PubChem (National Center for Advancing Translational Sciences (NCATS))
TrxR1 inh: inhibitors of rat thioredoxin reductase 1 | O89049 | recombinant rTrxR1, NADPH fluorescence consumption, selenite substrate | Potency, µM (titrated, usually from 114 µM), inactives show top-dose activity change, negative = inhibition, actives largely listed as inhibitors | 1% of 390,000 active | AID 588453; further: potency means the concentration at half of the fitted maximal effect; on the % scale 0 is the no-effect control and ±100 the full control effect; nearly all actives have a fitted effect of over 65% in size
Target sequence (O89049 whole entry, looked up): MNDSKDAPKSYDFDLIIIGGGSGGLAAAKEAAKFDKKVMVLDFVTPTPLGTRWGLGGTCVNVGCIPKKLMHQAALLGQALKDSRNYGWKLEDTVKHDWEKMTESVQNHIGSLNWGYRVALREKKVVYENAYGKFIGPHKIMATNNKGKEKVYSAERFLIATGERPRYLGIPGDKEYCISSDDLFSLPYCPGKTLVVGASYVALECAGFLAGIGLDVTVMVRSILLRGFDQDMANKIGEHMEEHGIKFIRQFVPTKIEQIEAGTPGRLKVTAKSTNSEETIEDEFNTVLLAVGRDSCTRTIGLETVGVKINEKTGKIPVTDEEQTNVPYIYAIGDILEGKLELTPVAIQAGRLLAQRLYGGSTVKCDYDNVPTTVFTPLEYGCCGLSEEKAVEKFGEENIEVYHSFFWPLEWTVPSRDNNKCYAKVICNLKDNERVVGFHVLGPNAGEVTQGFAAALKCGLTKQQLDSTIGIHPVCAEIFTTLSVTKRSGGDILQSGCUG
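Rat TrxR1 (90 nM in the dispensed reagent) was pre-reduced with 400 uM NADPH for 5 min at room temperature, then incubated with compound for 15 min. After 400 uM selenite was added, NADPH fluorescence (Ex 340/Em 450 nm) was followed for 8 min.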
Pin1 inhibitor: blocks the human prolyl isomerase Pin1; 0.009% of 390,000 active; Pin1 FP peptide displacement, HiFluor488, 10 min; Potency, µM (series often up to 115 µM), for the others: at the highest dose activity, negative = inhibition, most hits filed as inhibitors; Q13526; AID 504891; active means well fitted inhibition curve with a large enough effect in the polarisation, with a control signal flat, not every such curve was filed as active; inconclusive means small, poorly fitted or top-dose-only effect, or effect the other way, or a change in a side signal; inactive means no such curve, though single readings can be large or run the other way; the % refers to the polarisation; further: potency means the concentration at half of the fitted maximal effect; on the % scale 0 is the no-effect control and ±100 the full control effect
Akt phos inh: blocks phosphorylation of Akt; Neuro2A IGF-stimulated pAkt S473 HTRF, 20 min; hits give low values; activity change, % for hits at 50 µM; 0.32% of 360,000 active; AID 651550; in the data active means activity change below about -80%; inconclusive means mostly about -51% to -80%; further: on the % scale 0 is the no-effect control and ±100 the full control effect
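Neuro2A cells in DMEM with 0.5% FBS, overnight at 37 deg C, given compound at single 50 µM final, then IGF (6 nM final) for 20 min at 37 deg C. Lysed; phospho-Akt Ser473 by HTRF after 24 h, 665/615 ratio.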
N370S GC: inhibits or activates N370S mutant glucocerebrosidase; Potency, µM (top dose mostly 59.4 µM), for the others: at the top dose activity change, negative = inhibition, hits mostly inhibitors; P04062; N370S GC spleen homogenate, 4MU-glucoside fluorescence; AID 2101; 0.092% of 330,000 active;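 further: potency means the concentration at half of the fitted maximal effect; 0% = full enzyme activity and -100% = no enzyme basal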
AT treatment: potential ataxia-telangiectasia treatment; F2112 A-T fibroblasts, KAP-1 phosphorylation AlphaLISA; neocarzinostatin DNA damage 30 min before lysis; Potency, µM (doses to about 57.5 µM), for inactives: at the highest dose activation, usual class: activators; 0.19% of 320,000 active; AID 485349; further: potency means the concentration at half of the fitted maximal effect; % of control where 0% means no effect; nearly all actives have a fitted effect of over 45% in size
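ATM-like activity read as KAP-1 phosphorylation via AlphaLISA donor/acceptor antibody pairs after lysis and 6 hr at 25C. Cells were ATM-null patient fibroblasts (F2112, hTERT), dosed 60 min, then exposed to the DSB inducer NCS for 30 min.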
TrxR1 substrate: substrates of rat thioredoxin reductase 1. O89049. purified TrxR1 substrate turnover, NADPH consumption readout. Potency, µM (doses to about 114 µM), inactives show at the highest dose activity change, negative = substrate turnover. 0.01% of 390,000 active; further: potency means the concentration at half of the fitted maximal effect; on the % scale 0 is the no-effect control and ±100 the full control effect; nearly all actives have a fitted effect of over 50% in size
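Rat TrxR1, dispensed at 90 nM, was prereduced with 400 uM NADPH (final) for 5 min at ~22 deg C, then incubated with compound 15 min before 400 uM selenite. A first-read NADPH fluorescence drop versus no-compound background flagged substrates.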
Active calls of the source: *; i = inactive; ? = inconclusive; . = no result shown; [ ] = another dose, or the depositor's remark. Shown are actives, neighbours in structure and some others; about 1.4% of the full set was active somewhere. Unless noted, the call rests on the fitted dose curve; in most records, active means well fitted curve in the direction sought with a large enough effect; inconclusive means small, poorly fitted or top-dose-only effect, or another doubt; inactive means no such curve, though single readings can be large; an effect the other way counts as inactive or inconclusive.

SMILES	TrxR1 inh	Pin1 inhibitor	Akt phos inh	N370S GC	AT treatment	TrxR1 substrate
CCCCc1cc(=O)oc2c(CN(CC)CC)c(O)c(Cl)cc12	?	-5.2%	i	?	30.4%	i
O=C(N/N=C/c1ccc(-c2ccccc2[N+](=O)[O-])o1)c1cccnc1	50.1µM*	?	i	-1.6%	-7.3%	-13.5%
Nc1cc(N)c(OCC(F)(F)F)cc1OCC(F)(F)F	0.316µM*	?	i	3.2%	3.1%	-6.5%
CCOC(=O)c1ccc(NC(=O)Cn2ncc(Cl)c(Cl)c2=O)cc1	?	?	i	-3.5%	-5.3%	3.9%
Oc1cc2c(cc1O)[C@H]1c3ccc(O)c(O)c3OC[C@@]1(O)C2	10µM*	-8.7%	i	-9.6%	-21.8%	3.1%
CCOC(=O)OCC1OC(C#CC(C)(C)C)C=CC1OC(=O)OCC (stereo not given)	.	.	.	2.0%[12.8 µM]	.	.
CS(=O)(=O)c1ccc(C(=O)OCc2nnc(-c3ccc(Cl)cc3)o2)cc1[N+](=O)[O-]	1.78µM*	8.4%	i	11.8%	-5.4%	8.3%[57.1 µM]
COC(=O)c1[nH]c(C)c(/C(O)=C2\C(=O)C(=O)N(CCCN3CCOCC3)C2c2ccccn2)c1C (stereo not given)	25.1µM*	4.5%	i	-13.3%	0.7%	-7.2%
O=C(CSc1ccc(-c2ccco2)nn1)Nc1ccc(F)cc1F	25.1µM*	-1.7%	i	-12.0%	2.5%	-4.0%
CCCn1nc(C(=O)Oc2ccc3c(C)cc(=O)oc3c2)c2ccccc2c1=O	50.1µM*	0.1%	i	?	11.7%	702.2%
O=C(O)c1cc(N2C(=O)C=CC2=O)cc(N2C(=O)C=CC2=O)c1	0.224µM*	.	i	.	.	-3.0%
CC(=O)Sc1nc(-c2ccccc2)[nH]c1S(=O)(=O)c1ccc(C)cc1	-6.9%[57.1 µM]	?	i	1.8%	-1.0%	-0.1%[57.1 µM]
Cc1cc(C)n(C(=O)CNc2ccccc2Cl)n1	-0.7%	-3.6%	-126.7%*	5.7%	1.6%	-6.7%
c1ccc(-c2onc(-c3ccco3)c2-c2ccc3c(c2)OCO3)cc1	50.1µM*	16.0%	i	2.7%	10.9%	8.2%
Cc1ccc(NS(=O)(=O)c2ccc3c(c2)N(C)CCO3)cc1C	.	3.5%	.	.	.	.
O=C(CCc1ccccc1)c1c(O)cc(O)cc1O	20µM*	-2.2%	i	5.7%	2.7%	1.8%
CC(=O)c1ccc(NS(=O)(=O)c2ccc([N+](=O)[O-])cc2)cc1	-16.4%	-2.6%	i	.	.	-14.4%
Cc1ccc(NC(=S)Nc2cccc3cnccc23)cc1	?	-1.0%	i	2.7%	-0.9%	-0.7%[57.1 µM]
O=C(NC1CCCC1)c1ccc(CS(=O)Cc2ccccc2Cl)o1 (stereo not given)	50.1µM*	-7.2%	i	5.6%	3.3%	5.7%
Cc1sc(NC(=O)c2ccco2)c(C(c2cccnc2)N2CCN(C)CC2)c1C (stereo not given)	?	-0.8%	i	-1.5%	4.4%	12.3%[57.1 µM]
O=C1[C@@H]2C(c3cccnc3)=NO[C@@H]2C(=O)N1c1ccc(Br)cc1	28.2µM*	-2.7%	i	8.8%	6.7%	6.1%[57.1 µM]
O=C1OCC2=C1C(c1ccc(F)cc1)Sc1ccccc1N2 (stereo not given)	-3.9%	-2.7%	i	17.8µM*	1.8%	2.4%
O=C(CN(Cc1ccc(Br)cc1)S(=O)(=O)c1ccccc1)NCc1cccnc1	-9.8%	1.5%	i	-2.5%	-0.5%	-7.5%
Cc1cccc(CS(=O)(=O)c2ncc(Cl)c(C(=O)Nc3c(C)cccc3C)n2)c1	?	0.8%	i	-4.0%	-2.8%	10.4%
CCOC(=O)C1=C(C)N=c2s/c(=C3\C(=O)Nc4ccccc43)c(=O)n2C1c1ccc2c(c1)OCO2 (stereo not given)	?	-0.7%	i	-14.7%	-8.4%	6.6%
CC(NC(=O)/C=C/c1ccco1)c1nc2ccccc2n1Cc1cccc(Cl)c1 (stereo not given)	14.1µM*	44.5%	i	-16.8%	-1.5%	-2.5%
O=C(CSc1nnc(-c2ccncc2)n1Cc1ccco1)c1ccc(Cl)cc1	31.6µM*	0.8%	i	-17.5%	-5.4%	8.1%
O=C(c1ccccc1)N1CCN(c2nc(-c3cccs3)nc3ccccc23)CC1	.	8.8%	.	.	.	.
